# Data published in the supplement of paper PMC6522484.
# Structures can show the parent of a compound that is named as a salt. ± gives the standard deviation of the averaged measurements.
# Key:
# DLD1 [1] = assay: cell viability (CellTiter-Glo) relative to plate median (fraction of plate median); higher = more viable cells; conditions: 5 µM; treatment time 24 h; reporter: 7TFP
# Method in brief: (§1)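 Two independent replicates were averaged for each reported value. Library compounds were applied at a final 5 µM for 24 h to colorectal cancer cell lines stably expressing lentiviral TCF/Wnt firefly luciferase reporters. Firefly luciferase or CellTiterGlo luminescence from each well was normalised to the plate median.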
# HCT116 = assay: as above; conditions: 5 µM; treatment time 24 h; reporter: TCF4/Wnt
# Method in brief: as §1
# SW480 [2] = assay: as above; conditions: 5 µM; treatment time 24 h; reporter: 7TFP
# Method in brief: as §1
# DLD1 [3] = assay: TCF/Wnt firefly luciferase reporter signal relative to plate median (fraction of plate median); higher = higher Wnt reporter signal; conditions: 5 µM; treatment time 24 h; reporter: 7TFP
# Method in brief: as §1
# SW480 [4] = assay: as above; conditions: 5 µM; treatment time 24 h; reporter: 7TFP
# Method in brief: as §1
SMILES,cell viability (DLD1 [1]),cell viability (HCT116),cell viability (SW480 [2]),TCF/Wnt firefly luciferase reporter signal (DLD1 [3]),TCF/Wnt firefly luciferase reporter signal (SW480 [4])
CCCCCCCCCCCCCCCCCCOCC(O)CO (stereo not given),0.991 ± 0.084,0.989 ± 0.073,1.02 ± 0.021,1.035 ± 0.0071,1.01 ± 0.09
C[C@]12CCC(=O)C=C1CC[C@@H]1[C@@H]2[C@@H](O)C[C@@]2(C)[C@H]1CC[C@]2(O)C(=O)COC(=O)CCC(=O)O,1.07 ± 0.042,1.11,1.03 ± 0.035,1.01 ± 0.02,1 ± 0.099
C=C1[C@@H]([C@@]2(C)C=CC(=O)C(C)(C)[C@@H]2CC(=O)OC)CC[C@@]2(C)[C@H](c3ccoc3)OC(=O)[C@H]3O[C@]132,0.94 ± 0.021,1.01 ± 0.039,1.02 ± 0.021,0.978 ± 0.19,0.996 ± 0.048
C[C@]12CC[C@@H]3c4ccc(O)cc4CC[C@H]3[C@@H]1CCC2=O,0.894 ± 0.038,1.05 ± 0.057,0.995 ± 0.064,1.15 ± 0.064,1.07 ± 0.085
CC(=O)O[C@H]1C[C@@H](OC(C)=O)C(C)(C)[C@@H]2C[C@@H](OC(C)=O)[C@@]3(C)C4=CC(=O)O[C@@H](c5ccoc5)[C@]4(C)CC[C@@H]3[C@@]12C,1.01 ± 0.018,1.15 ± 0.092,1.05 ± 0.057,0.976 ± 0.011,0.997 ± 0.033
CO/N=C(\C(=O)N[C@@H]1C(=O)N2C(C(=O)O)=C(COC(N)=O)CS[C@H]12)c1ccco1,0.915 ± 0.088,0.949 ± 0.023,0.938 ± 0.027,0.976 ± 0.1,1.13 ± 0.028
COC(=O)C[C@H]1C2(C)CC34OC5(C)O[C@@]6([C@H](OC)C(OC(=O)C(C)C)[C@]7(C)C(/C(=C(/OC)C(C)C)C(=O)O[C@H]7c7ccoc7)[C@@]6(O5)[C@H](OC)[C@@]3(OC)C2OC(C)=O)[C@]14C (stereo not given in full),1.025 ± 0.0071,0.916 ± 0.013,0.9595 ± 0.00071,0.883 ± 0.065,0.903 ± 0.016
O=C(O)CCc1nc(-c2ccccc2)c(-c2ccccc2)o1,0.846 ± 0.15,0.999 ± 0.13,0.963 ± 0.02,0.915 ± 0.03,0.952 ± 0.032
CC1(C)O[C@@H]2C[C@H]3[C@@H]4CCC5=CC(=O)CC[C@]5(C)[C@@]4(F)[C@@H](O)C[C@]3(C)[C@]2(C(=O)CCl)O1,0.921 ± 0.12,0.925 ± 0.074,0.977 ± 0.061,0.927 ± 0.042,1.01 ± 0.066
COc1cccc2c1C(=O)c1c(O)c3c(c(O)c1C2=O)C[C@@](O)(C(C)=O)C[C@@H]3O[C@H]1C[C@H](N)[C@H](O)[C@H](C)O1,0.958 ± 0.027,0.575 ± 0.037,1.03 ± 0.1,0.781 ± 0.21,0.564 ± 0.26
CC[C@@]1(O)C(=O)OCc2c1cc1n(c2=O)Cc2cc3cc(O)ccc3nc2-1,1.05 ± 0.071,0.724 ± 0.093,0.999 ± 0.14,0.871 ± 0.1,0.805 ± 0.041
CN[C@@H]1[C@H](O[C@H]2[C@H](O[C@H]3[C@H](O)[C@@H](O)[C@H](NC(=N)N)[C@@H](O)[C@@H]3NC(=N)N)O[C@@H](C)[C@]2(O)CO)O[C@@H](CO)[C@H](O)[C@H]1O,0.9855 ± 0.0078,1.13 ± 0.042,1.055 ± 0.0071,1.18 ± 0.071,1.11
CCN(CC)C(=S)SSC(=S)N(CC)CC,0.764 ± 0.14,0.504 ± 0.17,0.938 ± 0.12,1.02 ± 0.41,0.842 ± 0.043
OCC(O)CN1CCN(c2ccccc2)CC1 (stereo not given),0.979 ± 0.058,0.995 ± 0.035,0.964 ± 0.033,0.83 ± 0.029,0.9255 ± 0.005
C#CCCCCCCCCCCCC(O)CC(O)CO.C=CCCCCCCCCCCCC(O)CC(O)CO (stereo not given),1.015 ± 0.0071,0.974 ± 0.0099,1.01 ± 0.051,1.05 ± 0.18,0.974 ± 0.11
"CC(C)C1NC(=O)C2CCCN2C1=O (single isomer, unassigned; isomere) [Cyclo(prolylvalyl) (Isomere)]",1 ± 0.023,0.992 ± 0.054,0.958 ± 0.06,0.939 ± 0.067,0.944 ± 0.11

SMILES,cell viability (DLD1 [1]),cell viability (HCT116),cell viability (SW480 [2]),TCF/Wnt firefly luciferase reporter signal (DLD1 [3]),TCF/Wnt firefly luciferase reporter signal (SW480 [4])
Cc1oc(C(C)O)c2c1C(=O)c1c(O)cccc1C2=O (stereo not given) [Bhimamycin A],1.14 ± 0.014,0.958 ± 0.06,1.23 ± 0.13,0.9925 ± 0.0092,1.07 ± 0.042
CC(C)=CCC[C@@H](C)[C@@H]1CC[C@]2(C)C3=C(CC[C@@]12C)[C@@]1(C)CC[C@H](O)C(C)(C)[C@@H]1CC3,1.015 ± 0.0071,0.995 ± 0.021,0.989 ± 0.016,0.918 ± 0.23,1.02 ± 0.085
CCc1cc(C(N)=S)ccn1,0.964 ± 0.035,1.02 ± 0.028,0.987 ± 0.0071,1.07 ± 0.078,1.09 ± 0.028
O=C(O)CN(CCN(CC(=O)O)CC(=O)O)CC(=O)O.[Na+].[Na+].[Na+],0.914 ± 0.021,0.948 ± 0.088,1.01 ± 0.035,1.02 ± 0.12,1.11 ± 0.13
COc1cc(C)c(C(=O)O)c(O)c1,1.05 ± 0.014,1.11 ± 0.14,1 ± 0.037,0.924 ± 0.0085,0.986 ± 0.02
CC(C)[C@H](N)C(=O)OCCOCn1cnc2c(=O)nc(N)[nH]c21,1.01 ± 0.028,0.879 ± 0.12,0.938 ± 0.0071,0.969 ± 0.16,0.876 ± 0.11
C=C1C2=CC(=O)O[C@@H](c3ccoc3)[C@]2(C)CC[C@@H]1[C@@]1(C)C=CC(=O)C(C)(C)[C@@H]1CC(=O)OC,1.14 ± 0.071,1.2 ± 0.092,1.12 ± 0.05,1.01 ± 0.1,0.987 ± 0.033
C#CCCCCCCCCCCCC(O)CC(O)COC(C)=O (stereo not given),1.02 ± 0.021,1.05 ± 0.089,1.06 ± 0.014,1.08 ± 0.12,0.941 ± 0.098
COC(=O)[C@@H]1OC(=O)C2OC23[C@@]1(C)CCC1[C@]2(C)C(C[C@@H](O)[C@]13C)C(C)(C)[C@H](OC(C)=O)C[C@@H]2OC(C)=O (stereo not given in full),1.01 ± 0.091,1.01 ± 0.014,1.01 ± 0.035,1.1 ± 0.042,1 ± 0.11
"COc1cc(O)c2c(=O)cc(-c3ccc(OC)c(-c4c(O)cc(O)c5c(=O)cc(-c6ccc(O)cc6)oc45)c3)oc2c1 [GINKGETIN, K salt]",0.994 ± 0.079,0.899 ± 0.04,0.9925 ± 0.0092,1.1 ± 0.15,1.16 ± 0.2
C[C@@H]1NC(=O)[C@@H](N)CNC(=O)[C@H](C2CCNC(=N)N2)NC(=O)/C(=C/NC(N)=O)NC(=O)[C@H](CNC(=O)CC(N)CCCN)NC1=O.N=C1NCC[C@H]([C@@H]2NC(=O)/C(=C/NC(N)=O)NC(=O)[C@H](CNC(=O)C[C@@H](N)CCCN)NC(=O)[C@H](CO)NC(=O)[C@@H](N)CNC2=O)N1,1.03 ± 0.052,0.993 ± 0.081,0.996 ± 0.076,0.816 ± 0.0071,0.871 ± 0.093
NS(=O)(=O)c1cc(C(=O)O)c(NCc2ccco2)cc1Cl,0.993 ± 0.0099,1.04,1.09 ± 0.042,1.095 ± 0.0071,1.13 ± 0.057
COc1cc(OC)c2c(=O)c(-c3ccccc3)coc2c1,0.989 ± 0.0028,1.04 ± 0.12,1.025 ± 0.0071,1.09 ± 0.064,1.1 ± 0.05
OCCN(CCO)c1nc(N2CCCCC2)c2nc(N(CCO)CCO)nc(N3CCCCC3)c2n1,0.905 ± 0.0042,0.991 ± 0.013,0.973 ± 0.016,1.13 ± 0.042,1.03 ± 0.028
Oc1ccc(OCc2ccccc2)cc1,1.07 ± 0.05,0.975 ± 0.078,0.982 ± 0.017,1 ± 0.17,0.754 ± 0.05
CN[C@H](CC(=O)O)C(=O)O,0.99 ± 0.028,0.966 ± 0.049,0.957 ± 0.0042,1.02 ± 0.014,0.85 ± 0.045
